Hits are enriched below; roughly 17% of the tested compounds scored in any of these assays.
DT40 TDP1 no CPT: qHTS for Inhibitors of human tyrosyl-DNA phosphodiesterase 1 (TDP1): qHTS in cells in absence of CPT; DT40 Tdp1-/- hTDP1 cells, no CPT, ATP luminescence, 48 h; Potency, µM (highest dose often 46.2 µM), for inactives: top-dose activity change, negative = growth inhibition, usual class: inhibitors; 420,000 tested, 15% active; further: on the % scale 0 is the no-effect control and ±100 the full control effect; nearly all actives have a fitted effect of over 55% in size
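Cells were dispensed at 400 per well, compounds added by pin tool, plates incubated ≥48 hr at 37 °C, then CellTiter-Glo added for 30 min at room temperature before luminescence reading. Line: DT40 Tdp1-/- complemented with hTDP1; camptothecin omitted.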
TDP1 block: qHTS Assay for Inhibitors of Tyrosyl-DNA Phosphodiesterase (TDP1); Potency, µM (top dose mostly 130 µM), for inactives: top-dose activity change, negative = inhibition, most hits filed as inhibitors; recombinant TDP1, AlphaScreen DNA substrate cleavage; Tyrosyl-DNA phosphodiesterase 1 (Homo sapiens), Q9NUW8; 350,000 tested, 0.28% active; further: on the % scale 0 is the no-effect control and ±100 the full control effect; nearly all actives have a fitted effect of over 40% in size
Target sequence (Q9NUW8 whole entry, looked up): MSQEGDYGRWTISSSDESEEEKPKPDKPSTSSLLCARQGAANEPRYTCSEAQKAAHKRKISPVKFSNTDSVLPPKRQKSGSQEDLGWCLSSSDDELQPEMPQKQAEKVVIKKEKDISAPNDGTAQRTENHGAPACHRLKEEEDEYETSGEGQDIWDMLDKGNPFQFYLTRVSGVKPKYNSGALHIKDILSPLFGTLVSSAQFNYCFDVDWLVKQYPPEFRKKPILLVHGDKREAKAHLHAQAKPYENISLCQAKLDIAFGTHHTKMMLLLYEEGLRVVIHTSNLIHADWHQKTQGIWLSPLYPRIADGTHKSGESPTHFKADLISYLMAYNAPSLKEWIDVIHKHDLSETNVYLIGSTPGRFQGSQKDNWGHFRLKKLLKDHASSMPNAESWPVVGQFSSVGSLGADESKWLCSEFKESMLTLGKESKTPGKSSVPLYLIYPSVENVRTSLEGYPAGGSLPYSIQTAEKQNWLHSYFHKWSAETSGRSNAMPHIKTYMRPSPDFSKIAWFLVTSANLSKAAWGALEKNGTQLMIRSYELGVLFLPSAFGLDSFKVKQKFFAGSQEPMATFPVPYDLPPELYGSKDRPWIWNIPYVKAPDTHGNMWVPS
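Signal: AlphaScreen proximity between streptavidin donor and anti-FITC acceptor beads on intact substrate. Reaction: Tdp1 1 nM, substrate 15 nM final, 5 min RT after 15 min compound preincubation.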
ClpP mod: qHTS Assay for Activators of ClpP | ATP-dependent Clp protease proteolytic subunit (Bacillus subtilis (strain 168)), P80244 | purified B. subtilis ClpP, FRET peptide cleavage, 20 min | Potency, µM (titrated, usually from 57.5 µM), for the others: at the highest dose activity change, negative = active | 340,000 tested, 1.9% active | AID 651965, 2013; active means well fitted falling curve with a large enough effect; inconclusive means small, poorly fitted or top-dose-only effect; inactive means no such curve, though single readings can be large or run the other way; further: the source files actives as falling curves though it sought activators and does not explain the sign; nearly all actives have a fitted effect of over 65% in size
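FRET quenching reversal measured ClpP activation: 10 microg/mL B. subtilis ClpP at pH 8 with the FRET-FV decapeptide, read at 430 nm after 320 nm excitation. The 20-min minus 0-min signal was scaled between DMSO/no-enzyme wells and ADEP (5.8 microM final).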
TDP1 cell CPT: qHTS for Inhibitors of human tyrosyl-DNA phosphodiesterase 1 (TDP1): qHTS in cells in presence of CPT | chicken DT40 Tdp1-/-;hTDP1 cells + 20 nM CPT, ATP luminescence, 48 h | AID 686979, 2013 | 420,000 tested, 12% active | Potency, µM (titrated, usually from 46.2 µM), without a hit: at the top dose activity change, negative = growth inhibition, most hits filed as inhibitors; further: on the % scale 0 is the no-effect control and ±100 the full control effect; nearly all actives have a fitted effect of over 55% in size
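Chicken DT40 Tdp1-/- cells complemented with human TDP1, 400 cells/well, exposed to compounds plus 20 nM camptothecin for at least 48 h at 37 C; viability read as ATP content by CellTiter-Glo luminescence.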
The depositor's hits bear a star; ! = a repeat was not active. Unless noted, the call rests on the fitted dose curve; in most records, active means well fitted curve in the direction sought with a large enough effect; inconclusive means small, poorly fitted or top-dose-only effect, or another doubt; inactive means no such curve, though single readings can be large; an effect the other way counts as inactive or inconclusive. Potency means the concentration at half of the fitted maximal effect.

CC1=Nc2ccccc2/C1=C/c1c(C)[nH]c2ccccc12 was read as DT40 TDP1 no CPT 16µM* and TDP1 cell CPT inconclusive.
CCOC(=O)c1sc2ccccc2c1S(=O)(=O)NCc1ccccc1OC was read as DT40 TDP1 no CPT inconclusive, TDP1 block -2%, ClpP mod -20% and TDP1 cell CPT inconclusive.
Screening Cc1ccccc1-c1cc2nc(Oc3cccc4ccccc34)n(C)c(=O)c2s1 returned DT40 TDP1 no CPT 2%, ClpP mod -1% and TDP1 cell CPT 0%.
For Cc1ccccc1-c1noc(-c2cccnc2N2CCN(c3ccccc3)CC2)n1 the results were DT40 TDP1 no CPT inconclusive, TDP1 block 9%, ClpP mod -1% and TDP1 cell CPT -12%.
`N=c1nc(N)nc2n1NC(c1ccc(F)cc1)=CS2` gave DT40 TDP1 no CPT 16µM*, TDP1 block 0%, ClpP mod -1% and TDP1 cell CPT 18µM*.
`COc1ccc(S(=O)(=O)N2CCCCCC2)cc1C(=O)N(C)CC(=O)Nc1ccccc1Br` gave DT40 TDP1 no CPT 9.2µM*, ClpP mod 3% and TDP1 cell CPT inconclusive.
For O=C1C=CC(=O)N1N(c1ccccc1)c1ccccc1 the results were DT40 TDP1 no CPT 21µM*, TDP1 block 8%, ClpP mod -2% and TDP1 cell CPT 10µM*.
`CN(CCOc1ccc(Cl)cc1)C(=O)c1cccc(S(=O)(=O)N2CCN(c3ccccc3)CC2)c1` gave DT40 TDP1 no CPT 6.5µM*, ClpP mod -1% and TDP1 cell CPT 15µM*.
COc1ccc(OC)c2[nH]c(C(=O)N/N=C/c3ccccc3O)cc12 was read as DT40 TDP1 no CPT 3.7µM*, ClpP mod 2% and TDP1 cell CPT 5.2µM*.
Screening COCCNC(=O)CNC(=O)c1nn(-c2ccc(OC)c(Cl)c2)c(=O)c2ccccc12 returned DT40 TDP1 no CPT -14%, TDP1 block 3%, ClpP mod -3% and TDP1 cell CPT inconclusive.
`C#Cc1cccc(C(=O)N2CCCC(C(=O)c3ccc(OC)cc3C)C2)c1` (stereo unspecified) gave DT40 TDP1 no CPT -27%, TDP1 block 2%, ClpP mod -17% and TDP1 cell CPT -23%.
`CCc1nc(N)c(C#N)c(-c2ccc(O)c(OC)c2)c1C` gave DT40 TDP1 no CPT -9%, TDP1 block 2%, ClpP mod -6% and TDP1 cell CPT -14%.
CC(C)c1ccc(/C=N/n2c(-c3ccccc3)n[nH]c2=S)cc1 was read as DT40 TDP1 no CPT inconclusive, ClpP mod -2% and TDP1 cell CPT inconclusive.
`COc1ccc(OC)c(NC(=O)C2CCCN(S(=O)(=O)c3cccc4nsnc34)C2)c1` (stereo unspecified) gave DT40 TDP1 no CPT 16µM*, TDP1 block 6%, ClpP mod -4% and TDP1 cell CPT 16µM*.
Screening CCOc1cc2c(cc1O)C(=NOC)CC1C2CCC2(C)C(O)CCC12 (stereo unspecified) returned DT40 TDP1 no CPT 0.82µM*, ClpP mod 1% and TDP1 cell CPT 0.92µM*.
`Cc1ccc(S(=O)(=O)N2CCC3(CC2)OCCN3S(=O)(=O)c2c(C)cc(C)cc2C)cc1` gave DT40 TDP1 no CPT 16µM*, TDP1 block -5%, ClpP mod 0% and TDP1 cell CPT 26µM*.
C/C(=N/Nc1nc(-c2ccccc2F)nc2ccccc12)c1ccccc1O was read as DT40 TDP1 no CPT 9.2µM*, TDP1 block 8%, ClpP mod 0% and TDP1 cell CPT 7.3µM*.
Screening COc1ccc(C(=O)C2CCCN(C(=O)c3noc4c3CCCC4)C2)cc1F (stereo unspecified) returned DT40 TDP1 no CPT 18µM* and TDP1 cell CPT inconclusive.
For C[C@@H]1CN([C@H](C)CO)S(=O)(=O)c2ccc(Br)cc2O[C@H]1CN(C)C(=O)Cc1ccccn1 the results were DT40 TDP1 no CPT inconclusive, ClpP mod -3% and TDP1 cell CPT 11%.

Assay outcomes from PubChem.
